PubChem BioAssay (NCATS)
Results filed as inconclusive are left out. Calls of active or inactive are those of the source. Calls come from the whole dose curve; as a rule, active = well fitted inhibition curve with a large enough effect; inconclusive = small, poorly fitted or top-dose-only effect; inactive = flat fitted curve, though single readings scatter.

Legend:
[1] = qHTS profiling for inhibitors of Plasmodium falciparum proliferation (AID 504749);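 note: 0% = DMSO vehicle and full inhibition = artemisinin control; nearly all actives have a fitted effect of over 60% in size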; conditions: P. falciparum in erythrocytes, SYBR Green DNA, 72 h, at 28.7 µM (top of the series)
Procedure, shortened: (§1)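 SYBR Green fluorescence (ex 485 nm, em 535 nm) reports parasite DNA after 72 h compound exposure of infected red cells at 0.3% parasitemia, 2.5% hematocrit; signal normalized to 0.29 uM artemisinin and vehicle wells.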

[2] = test system: 3D7; assay: as above; conditions: P. falciparum in erythrocytes, SYBR Green DNA, 72 h; series mostly up to 28.7 µM
Procedure, shortened: as §1

[3] = test system: 7G8; assay: as above; conditions: P. falciparum in erythrocytes, SYBR Green DNA, 72 h; series mostly up to 28.7 µM
Procedure, shortened: as §1

[4] = test system: AA1029; assay: as above; conditions: P. falciparum in erythrocytes, SYBR Green DNA, 72 h; series mostly up to 28.7 µM
Procedure, shortened: as §1

[5] = test system: AS120; assay: as above; conditions: P. falciparum in erythrocytes, SYBR Green DNA, 72 h; series mostly up to 28.7 µM
Procedure, shortened: as §1

[6] = test system: ATS189; assay: as above; conditions: P. falciparum in erythrocytes, SYBR Green DNA, 72 h; series mostly up to 28.7 µM
Procedure, shortened: as §1

[7] = test system: ATS95; assay: as above; conditions: P. falciparum in erythrocytes, SYBR Green DNA, 72 h; series mostly up to 28.7 µM
Procedure, shortened: as §1

[8] = test system: C2A; assay: as above; conditions: P. falciparum in erythrocytes, SYBR Green DNA, 72 h; series mostly up to 28.7 µM
Procedure, shortened: as §1

[9] = test system: CP185; assay: as above; conditions: P. falciparum in erythrocytes, SYBR Green DNA, 72 h; series mostly up to 28.7 µM
Procedure, shortened: as §1

[10] = test system: CP191; assay: as above; conditions: P. falciparum in erythrocytes, SYBR Green DNA, 72 h; series mostly up to 28.7 µM
Procedure, shortened: as §1

[11] = test system: CP192; assay: as above; conditions: P. falciparum in erythrocytes, SYBR Green DNA, 72 h; series mostly up to 28.7 µM
Procedure, shortened: as §1

CC(=O)Nc1ccc(OC(C)=O)cc1
inactive: activity, negative = inhibition ([1]; parasite line A) 10.5% | activity, negative = inhibition ([1]; parasite line B) 11.7% | Potency [2] | Potency [3] | Potency [4] | Potency [5] | Potency [6] | Potency [7] | Potency [8] | Potency [9] | Potency [10] | Potency [11]

Cc1ncc[nH]1
inactive: activity, negative = inhibition ([1]; parasite line A) 1.23% | activity, negative = inhibition ([1]; parasite line B) 14.4% | Potency [2] | Potency [3] | Potency [4] | Potency [5] | Potency [6] | Potency [7] | Potency [8] | Potency [9] | Potency [10] | Potency [11]

CC(O)CN(C)C (stereo not drawn)
inactive: activity, negative = inhibition ([1]; parasite line A) 11.7% | activity, negative = inhibition ([1]; parasite line B) -4.96% | Potency [2] | Potency [3] | Potency [4] | Potency [5] | Potency [6] | Potency [7] | Potency [8] | Potency [9] | Potency [10] | Potency [11]

O=C1c2ccccc2C(=O)C1c1ccc(F)cc1
inactive: activity, negative = inhibition ([1]; parasite line A) -6.63% | activity, negative = inhibition ([1]; parasite line B) 2.77% | Potency [2] | Potency [3] | Potency [4] | Potency [5] | Potency [6] | Potency [7] | Potency [8] | Potency [9] | Potency [10] | Potency [11]

CCN(CC)C(=S)S
inactive: activity, negative = inhibition ([1]; parasite line A) -22.3% | activity, negative = inhibition ([1]; parasite line B) -18.1% | Potency [2] | Potency [3] | Potency [4] | Potency [5] | Potency [6] | Potency [7] | Potency [8] | Potency [9] | Potency [10] | Potency [11]

CC1CCCCN1CCCOC(=O)c1ccccc1 (stereo not drawn)
inactive: activity, negative = inhibition ([1]; parasite line A) 3.84% | activity, negative = inhibition ([1]; parasite line B) 9.27% | Potency [2] | Potency [3] | Potency [4] | Potency [5] | Potency [6] | Potency [7] | Potency [8] | Potency [9] | Potency [10] | Potency [11]

CC(CCc1ccc(O)cc1)NCC(O)c1ccc(O)cc1 (stereo not drawn)
inactive: activity, negative = inhibition ([1]; parasite line A) 1.25% | activity, negative = inhibition ([1]; parasite line B) 15.8% | Potency [2] | Potency [3] | Potency [4] | Potency [5] | Potency [6] | Potency [7] | Potency [8] | Potency [9] | Potency [10] | Potency [11]

Cc1cc2nc3c(=O)[nH]c(=O)nc-3n(C[C@H](O)[C@H](O)[C@H](O)COP(=O)(O)OP(=O)(O)OC[C@H]3O[C@@H](n4cnc5c(N)ncnc54)[C@H](O)[C@@H]3O)c2cc1C
inactive: activity, negative = inhibition ([1]; parasite line A) -1.67% | activity, negative = inhibition ([1]; parasite line B) 14.9% | Potency [2] | Potency [3] | Potency [4] | Potency [5] | Potency [6] | Potency [7] | Potency [8] | Potency [9] | Potency [10] | Potency [11]

C=Cc1ccc(S(=O)(=O)O)cc1
inactive: activity, negative = inhibition ([1]; parasite line A) 12.2% | activity, negative = inhibition ([1]; parasite line B) -6.31% | Potency [2] | Potency [3] | Potency [4] | Potency [5] | Potency [6] | Potency [7] | Potency [8] | Potency [9] | Potency [10] | Potency [11]

O=P(O)(O)OC[C@H]1O[C@](O)(COP(=O)(O)O)[C@@H](O)[C@@H]1O
inactive: activity, negative = inhibition ([1]; parasite line A) 8.54% | activity, negative = inhibition ([1]; parasite line B) 12.4% | Potency [2] | Potency [3] | Potency [4] | Potency [5] | Potency [6] | Potency [7] | Potency [8] | Potency [9] | Potency [10] | Potency [11]

Cc1ccc(S(=O)(=O)NCl)cc1
inactive: activity, negative = inhibition ([1]; parasite line A) -0.743% | activity, negative = inhibition ([1]; parasite line B) 4.28% | Potency [2] | Potency [3] | Potency [4] | Potency [5] | Potency [6] | Potency [7] | Potency [8] | Potency [9] | Potency [10] | Potency [11]

NC(=O)[C@H]1O[C@@H](O)[C@H](O)[C@@H](O)[C@@H]1O
inactive: activity, negative = inhibition ([1]; parasite line A) 12.1% | activity, negative = inhibition ([1]; parasite line B) 13.4% | Potency [2] | Potency [3] | Potency [4] | Potency [5] | Potency [6] | Potency [7] | Potency [8] | Potency [9] | Potency [10] | Potency [11]

OCC1(CO)COC(C(Cl)(Cl)Cl)OC1
inactive: activity, negative = inhibition ([1]; parasite line A) 2.06% | activity, negative = inhibition ([1]; parasite line B) 5.66% | Potency [2] | Potency [3] | Potency [4] | Potency [5] | Potency [6] | Potency [7] | Potency [8] | Potency [9] | Potency [10] | Potency [11]

CC(/C=C/C=C(\C)C(=O)O[C@@H]1O[C@H](CO[C@@H]2O[C@H](CO)[C@@H](O)[C@H](O)[C@H]2O)[C@@H](O)[C@H](O)[C@H]1O)=C\C=C\C=C(C)\C=C\C=C(/C)C(=O)O[C@@H]1O[C@H](CO[C@@H]2O[C@H](CO)[C@@H](O)[C@H](O)[C@H]2O)[C@@H](O)[C@H](O)[C@H]1O
inactive: activity, negative = inhibition ([1]; parasite line A) 7.84% | activity, negative = inhibition ([1]; parasite line B) -1.1% | Potency [2] | Potency [3] | Potency [4] | Potency [5] | Potency [6] | Potency [7] | Potency [8] | Potency [9] | Potency [10] | Potency [11]
